Shown are actives, neighbours in structure and some others; about 3.7% of the full set was active somewhere.
MazEF act = activators of E. coli MazEF toxin-antitoxin RNase | FAM/BHQ RNA-DNA oligo cleavage fluorescence, 5 h | activation, % at 20 µM | AID 504720 | 350,000 compounds, 0.32% hits; in the data active = activation above about 50%
Anthrax LF inh2 = inhibitors of Bacillus anthracis lethal factor protease. multiplex microsphere protease cleavage assay, LF. inhibition, % at 10 µM. 360,000 compounds, 0.12% hits
Target sequence (P15917 whole entry, looked up): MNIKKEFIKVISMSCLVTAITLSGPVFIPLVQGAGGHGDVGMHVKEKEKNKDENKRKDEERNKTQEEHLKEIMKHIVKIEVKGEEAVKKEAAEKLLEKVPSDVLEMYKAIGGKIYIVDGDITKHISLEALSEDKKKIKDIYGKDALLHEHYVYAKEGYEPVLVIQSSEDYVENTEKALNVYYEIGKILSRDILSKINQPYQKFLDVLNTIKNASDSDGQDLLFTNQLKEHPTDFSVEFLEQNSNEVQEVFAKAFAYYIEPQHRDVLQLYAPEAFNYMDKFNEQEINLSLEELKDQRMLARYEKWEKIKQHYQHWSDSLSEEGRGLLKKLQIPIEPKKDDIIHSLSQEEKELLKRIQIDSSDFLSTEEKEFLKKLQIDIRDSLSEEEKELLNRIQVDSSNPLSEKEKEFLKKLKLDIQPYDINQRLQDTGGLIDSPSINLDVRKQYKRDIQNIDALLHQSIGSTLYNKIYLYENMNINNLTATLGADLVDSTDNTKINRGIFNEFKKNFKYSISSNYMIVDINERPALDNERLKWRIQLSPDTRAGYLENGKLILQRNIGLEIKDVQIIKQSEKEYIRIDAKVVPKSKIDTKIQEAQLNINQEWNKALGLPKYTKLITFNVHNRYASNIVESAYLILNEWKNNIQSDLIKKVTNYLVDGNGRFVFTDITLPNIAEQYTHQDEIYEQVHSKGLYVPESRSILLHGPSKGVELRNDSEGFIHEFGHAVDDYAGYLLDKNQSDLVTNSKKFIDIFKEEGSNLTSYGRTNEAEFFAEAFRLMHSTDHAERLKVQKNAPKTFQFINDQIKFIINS
BoNT F protease = BoNT F light chain protease inhibition. Multiplex microsphere protease cleavage assay, flow cytometry. inhibition, % at 10 µM. 360,000 compounds, 0.22% hits. AID 588497; in the data active = inhibition above about 35%, passing the limit was not always enough; inconclusive = no clear call, values can overlap the other calls
BoNT-A LC inh2 = blocks Botulinum neurotoxin A light chain protease. multiplex microsphere protease substrate cleavage, flow cytometry. inhibition, % at 10 µM. 360,000 compounds, 0.17% hits
Bead autofluor = flagged as autofluorescent in microsphere protease counterscreen. compound autofluorescence counterscreen, microsphere flow cytometry; stronger effect = higher value. fluorescence intensity (test concentration not listed). 360,000 compounds, 3.1% hits. AID 624483; in the data active = fluorescence intensity above about 16000; inconclusive = no clear call, values can overlap the other calls
Each line names hits and unclear results; the compound was inactive in the other large screens. Cut-off read from the data, not from the text of the source, unless noted: active = inhibition above about 30%; inconclusive = no clear call, values can overlap the other calls; inactive = below that.

Cc1ccc(N2C(=O)[C@@H]3Cc4ccccc4CN3C2=O)cc1	Bead autofluor 21075
CCCC(=O)OCC(=O)Nc1ccc2[nH]c(=O)[nH]c2c1	none
O=C(CSc1nc(O)cc(=O)n1-c1ccccc1)NCc1ccccc1	Bead autofluor 16693
Cc1ccc(-n2c(C)cc3c2CC(C)(C)CC3=O)cc1C	none
Cn1c(=O)c2c(nc(CN3CCN(c4ccccc4)CC3)n2Cc2ccccc2Cl)n(C)c1=O	BoNT-A LC inh2 inconclusive, Bead autofluor 19891
Cc1nc2ncccn2c1-c1csc(Nc2ccccc2)n1	BoNT F protease 38
Cc1ccc(-c2cc(C(=O)NCCN3CCOCC3)c3ccccc3n2)o1	none
CCOC(=O)c1[nH]c2ccccc2c1NC(=O)c1ccc(S(=O)(=O)N(C)C)cc1	none
COC(=O)c1ccc(C2SCC(=O)N2Cc2ccccc2)cc1 (stereo unspecified)	none
O=C(O)CC/C(=C\c1ccc2c(c1)OCO2)c1nc2ccccc2s1	MazEF act 60
Cc1ccc(-c2cnc(N)n2C)cc1C	Bead autofluor 23519
Cc1c(Cl)cccc1NC(=S)N1CCN(Cc2ccccc2)CC1	Bead autofluor 23770
COc1ccc(CNC(=O)c2cncc(Br)c2)cc1	none
Cc1ccc(CSc2nnc(-c3cccnc3)n2N)cc1	Bead autofluor 23095
N#Cc1c2c(nc(N)c1-c1ccccc1)CCCCC2	none
COc1cc(OC)c(NC(=O)c2sc3ncn(CC(=O)N4CCN(c5ccccn5)CC4)c(=O)c3c2C)cc1Cl	none
Cc1cc(=O)[nH]c2cc(O)ccc12	none
O=C(COc1ccc(Cl)cc1Cl)NCc1ccncc1	Bead autofluor 19178
Cc1ccc(C)c(NC(=O)CCN2CCCC(C)C2)c1 (stereo unspecified)	BoNT F protease inconclusive, BoNT-A LC inh2 inconclusive
CC1CC(=O)N(c2ccc(NCc3ccc(Cl)cc3)c([N+](=O)[O-])c2)C1=O (stereo unspecified)	MazEF act 214
Cc1nn(C)c(Cl)c1NC(=O)OCc1ccc(Cl)cc1Cl	BoNT-A LC inh2 inconclusive, Bead autofluor 23382
COc1ccc(O)c(-c2cc(-c3ccccc3Cl)[nH]n2)c1	none
COCCN(C(=O)CNC(=O)c1cccs1)C(C(=O)NC(C)(C)C)c1ccccc1 (stereo unspecified)	none
Cc1cc(C)c(S(=O)(=O)NCCCn2ccnc2)c(C)c1	none
CCC(CC)C(=O)c1c[nH]c(C(=O)NCCCN2CCOCC2)c1	BoNT-A LC inh2 inconclusive, Bead autofluor 23037
CCOC(=O)c1nn(-c2ccc(C)c(C)c2)c(=O)c(C#N)c1C	BoNT F protease inconclusive
CC(Sc1n[nH]c(-c2ccccc2F)n1)C(=O)Nc1ccc(S(N)(=O)=O)cc1 (stereo unspecified)	none
COCCCN1C(=O)C(CC(=O)NCc2cccc3ccccc23)CC(C(=O)N(C)C)=C1C (stereo unspecified)	none
CC(NC(=O)c1ccc(F)cc1)c1nc2ccccc2n1Cc1ccccc1F (stereo unspecified)	Bead autofluor 26278
CC[C@@]1(C(=O)OC)N[C@H](CN(C)C(=O)c2ccc(C)cc2)[C@@H]2C(=O)N(Cc3ccccc3)C(=O)[C@@H]21	none
COc1cccc2cc(C(=O)N3CCCCC3C)c(=O)oc12 (stereo unspecified)	none
COC(=O)CSc1nnc(-c2ccc3c(c2)OCO3)n1C	none
O=C(O)c1cc(Cl)c(Cl)cc1C(=O)NCc1ccco1	none
Cc1onc(-c2ccccc2Cl)c1C(=O)NNC(=O)c1ccccc1F	none
CC1CN(S(=O)(=O)c2cccc(C(=O)N(CCc3ccccc3)Cc3ccccc3)c2)CC(C)O1 (stereo unspecified)	Bead autofluor inconclusive
Cc1cccc(N(CC(=O)NC2CCCC2)C(=O)CS(=O)CC(=O)Nc2ccc3c(c2)OCO3)c1 (stereo unspecified)	BoNT-A LC inh2 inconclusive, Bead autofluor 22772
Cc1cccc(N2CCN(C(=O)/C=C/c3cccs3)CC2)c1C	none
O=C(NCc1ccc(F)cc1F)[C@@H]1CCCN1C(=O)[C@@H]1CCCN1C(=O)c1ccccc1	none (no result: MazEF act)
O=C1CC(c2ccccc2)CC(O)=C1C=NC1CCCCC1 (stereo unspecified)	Bead autofluor 23531
C/C(=C\C(=O)Nc1cc(C)on1)c1ccccc1	Bead autofluor 22891
COc1ccc(CC(=O)NCc2cccs2)cc1OC	none
CCCCOc1ccccc1C1C(C(=O)OC)=C(C)N(C)C(C)=C1C(=O)OC	Bead autofluor 22647
CC(=O)N=c1c(C#N)cc2c(=O)n3ccccc3nc2n1CCCOC(C)C	none (no result: Anthrax LF inh2, BoNT F protease, BoNT-A LC inh2, Bead autofluor)
CCN(CC(=O)Nc1ccc(C(=O)OC)cc1)C1CCCCC1	MazEF act 157
Cc1ccc(CSc2nnc(-c3ccco3)n2N)cc1	Bead autofluor 23093
COc1ccccc1-n1c(C)nnc1SCC(=O)Nc1cc(C)cc(C)c1	Bead autofluor 23628
CS(=O)(=O)N(CC(=O)N1CCCC1)c1ccccc1Br	none
CC(C(=O)N1CCC(C(N)=O)CC1)N(c1ccc(Oc2ccccc2)cc1)S(C)(=O)=O (stereo unspecified)	Bead autofluor 20200
CCOc1cc(C(c2c(C)[nH][nH]c2=O)c2c(C)[nH][nH]c2=O)ccc1OS(=O)(=O)c1ccccc1	Bead autofluor 20887
CCC(=NCCO)c1c(O)n(-c2ccccc2)c(=O)[nH]c1=O	none
CCc1ccc(N2CSC3=C(C#N)C(c4cccs4)CC(=O)N3C2)cc1 (stereo unspecified)	Bead autofluor 25679
Cc1ccc(C(=O)NCc2ccco2)cc1Br	BoNT-A LC inh2 inconclusive
Cc1onc(-c2ccccc2)c1C(=O)Nc1nc(-c2cc(F)ccc2F)cs1	Bead autofluor 20225
CN1CCN(S(=O)(=O)c2ccc(C(=O)NC3CCCCC3)cc2)CC1	none
Cc1c(C(=O)N(CC(C)C)c2c(N)n(Cc3ccccc3)c(=O)[nH]c2=O)sc2nc3n(c(=O)c12)CCC3	Anthrax LF inh2 32, Bead autofluor inconclusive
COc1ccc(C2=NO[C@@H]3C(=O)N(c4c(C)cccc4C)C(=O)[C@H]23)cc1OC	BoNT-A LC inh2 inconclusive, Bead autofluor 22305
COCCNC(=O)c1c[nH]c2ccc(S(=O)(=O)N3CCOCC3)cc2c1=O	none
CN1CCN(C(=O)CSc2nnc(COc3ccc(Cl)cc3)o2)CC1	none
CN(C)S(=O)(=O)c1ccc(C(=O)Nc2ccccc2F)cc1	Bead autofluor 16551
COc1cc2cc(CCO)oc(=O)c2cc1OC	none
O=C1CCC(=O)N1c1ccc(S(=O)(=O)Nc2ccc(Br)cc2)cc1	none
Cc1ccc(C)c(S(=O)(=O)NCc2ccc(C(=O)N3CCCCC3C)cc2)c1 (stereo unspecified)	Bead autofluor 18934
COC(=O)Nc1nnc(-c2ccc(OC)cc2)s1	BoNT F protease inconclusive
Cc1c([N+](=O)[O-])c(C(=O)N2CCCC2)nn1C	Bead autofluor 22515
O=C(NC1CCCCC1)c1c2c(nc3ccccc13)CCC2	none
Cc1cc(C)n2nc(-c3cnn(C)c3C(F)(F)F)cc2n1	BoNT-A LC inh2 inconclusive, Bead autofluor 19076
Cc1ccc(-n2c(C)cc(C(=O)CSc3n[nH]c(N)n3)c2C)cc1	none
